The structures appear in SMILES notation. This is part of a sample that, as a whole, favours compounds with a hit. Of some 83,000 tested, about 20% had one in any assay.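 Step 1: grow cells in 96-well plates. Step 2: add test compound at a single concentration. Step 3: incubate 48 h. Step 4: record percent growth.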 Unmarked numbers belong to inactive results. Active and inactive are the calls of the source. Rule for the calls: active = growth percent below 10; inactive = the rest.

The subject of this assay is MALME-3M melanoma. Put plainly: NCI-60 one-dose screen, 48 h (100 = growth as untreated, 0 = no growth, -100 = all killed). Particulars: 10 µM unless noted.
As for `C/C(=N\Nc1cc(C)nc2ccc(Br)cc12)c1ccc([N+](=O)[O-])cc1`, the growth is 123%.
As for `N/C(=N\C(N)=N\c1nc2ccccc2s1)c1ccnc(Br)c1`, the growth is 64.5%.
With `COc1cc(/C=N/NC(=O)c2cnn3c2NC(c2ccccc2)C3)ccc1Oc1ccccc1` (stereo unspecified), the growth was 27.4%.
In the case of `COc1cc(-c2n/c(=C\c3c(O)[nH]c4ccc(Cl)cc34)cc3c2=Nc2ccccc2-3)ccc1F` it was -66.4% (active); in that of `c1ccc2c(-c3c[nH]c4ccccc34)c3c(cc2c1)[nH]c1ccccc13`, 78.9%.
The value for `C=C(C)[C@@H]1CC[C@]2(CN)CC[C@]3(C)[C@H](CC[C@@H]4[C@@]5(C)CCCNC(C)(C)[C@@H]5CC[C@]43C)[C@@H]12` was -70.5% (active); that for `CCOC(=O)/C(C#N)=C1/NNC(=Nc2cccnc2)S1` was 105%.
For the molecule `O=C1c2ccc3c4c(ccc(c24)C(=O)N1CCCNCc1ccccc1Cl)C(=O)N(CCCNCc1ccccc1Cl)C3=O`, the growth was -72.9% (active).
The value for `CCN(CC)c1ccc(/C=N/NC(=O)CSc2nc3ccccc3c(=O)n2Cc2ccc(S(N)(=O)=O)cc2)c(O)c1` was 31.3%.
For the molecule `COc1cc(/C=C/c2cc(O)c(C(C)=O)c(O)c2)cc2c1O[C@]1(C)CC[C@@H](O)C(C)(C)[C@H]1C2`, the growth is 65.8%.
`O=C(CCN1CCCC1)Nc1ccc2c(NCCCc3ccccc3)c3ccccc3nc2c1`: the growth was -90.7% (active).
The value for `CCSCC1CC(O)(c2ccccc2)CC(c2ccc(F)cc2)O1` (stereo unspecified) was -17.8% (active).
The value for `N/C(=N\C(N)=N\c1nc2ccccc2s1)c1cnccn1` was 16.8%; that for `C#CCNC(=O)[C@]1(C)CC[C@]2(C)CC[C@@H]3C(=CC[C@H]4[C@@]3(C)CC[C@H]3C(C)(C)C(=O)CC[C@]43C)[C@@H]2C1` was 114%.
As for `CCc1ccc(CNc2ccc(N3CCOCC3)c(C(=O)O)c2)cc1`, the growth is 101%.
In the case of `COc1ccc(/C=N/NC(=O)c2cnn3c2NC(c2ccccc2)C3)cc1OC` (stereo unspecified) it was 76.4%; in that of `N#CC1=C(/N=C/c2ccccc2)Oc2c(ccc3ccccc23)C1c1ccc([N+](=O)[O-])cc1` (stereo unspecified), 96.6%.
As for `O=C(Cc1ccccc1)NNc1nc(Cl)nc(N2CCN(C(c3ccccc3)c3ccccc3)CC2)n1`, the growth was 99.6%.
The value for `COC(=O)C1=C(C(=O)ON)[C@@H]2C=C[C@@]1([C@@H](Cc1ccccc1)Nc1ccccc1)O2` was -68.8% (active); that for `CCCOC(=O)N[C@H]1CCc2c(Cl)c(OC)c(OC)c(OC)c2-c2ccc(SC)c(=O)cc21` was 25.2%; that for `CCN(CC)CCCC(C)Nc1cc(O)cc2cccnc12` (stereo unspecified) was 128%.
Consider `O=C1c2ccc3c4c(ccc(c24)C(=O)N1CCCNCc1ccccc1F)C(=O)N(CCCNCc1ccccc1F)C3=O`, for which the growth is -72.2% (active).
The value for `CC1=CCC(OC(=O)C(C)(O)CCC(O)(C(=O)OC2(C)C=CC(O)(C(C)C)CC2)C(C)C)(C(C)C)CC1` (stereo unspecified) was 97.2%; that for `CCCCCCNC(=O)Nc1ccc2cc3ccc(NC(=O)NCCCCCC)cc3nc2c1` was -35.7% (active); that for `C[C@H]1[C@H](C)CC[C@]2(C(=O)NCC#CCN3CCN(C)CC3)CC[C@]3(C)C(=CC[C@@H]4[C@@]5(C)Cc6c([nH]c7ccccc67)C(C)(C)[C@@H]5CC[C@]43C)[C@H]12` was 61.6%.
For the molecule `O=C(/C=C(/C=C/c1coc2ccccc12)OB(F)F)/C=C/c1coc2ccccc12`, the growth was 94.5%.

The values are drawn from PubChem BioAssay (NCI).
